± gives the standard deviation. Some results are limits rather than exact numbers.

The experiment has as its system MILI (PIWIL2) piRISC loaded with piRNA #1 (26 nt). The experiment in a line: pre-steady-state target cleavage rate (min^-1); guide: piRNA #1 5'p-UGAGGUAGUAGGUUGUAUAGUAUCCA; MIWI and MILI are mouse PIWI proteins and EfPiwi is from a freshwater sponge; tags in brackets are library labels; higher = faster piRNA-guided slicing of the target. The conditions noted are these: auxiliary factor: 500 nM mouse GTSF1. The protocol:
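Cleave-'n-Seq: a library of target RNAs (target site embedded in constant flanks, ACAGCATTCCGCGTTAGTGATATCCG... 5' flank; DNA-blocked outside the site) at 0.1 nM was incubated with 1 nM active mouse MILI or MIWI piRISC (synthetic 5'-monophosphorylated piRNA guide) with or without 500 nM mouse GTSF1 at 33 °C for 1 min to 16 h. Uncleaved targets were sequenced and normalised to non-target controls, and the pooled three trials were fitted to a burst-and-steady-state model to give the pre-steady-state cleavage rate (min^-1; k3 is constrained to at most 1e-4). Sequence is the target site only; target names encode pairing extent (gX:gY) and contiguous / 1-mismatch / 2-mismatch / bulge geometry. Fits with R² ≤ 0 are excluded.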
Turning to GGAGACCUAUCUAUCCAACCUACUACCUCA, the “pre-steady-state target cleavage rate” value worked out at 0.0742 ± 0.0096.
To GGAGACCAUACUAAACAACCUACUAGCUCA belongs 0.165 ± 0.03; to GGAGACCAUACUAUACAACCUAGCUACCUCA, 0.0804 ± 0.012; to GGAGACCUUACUAUACUACCAACUACCUCA, 0.00617 ± 0.0026.
To GGAGACCUUACUAUACAACCAACUACCUCA belongs 0.00455 ± 0.0024; to GGAGACCUAUGAUAUGAACUACUACCUCA, 0.00657 ± 0.0021.
The figure for GGAGACCUAUCUAAACAACCUACUACCUCA is 0.0794 ± 0.014; for GGAGACCUUACUAUACAACCUAGUUCCUCA it is 0.0143 ± 0.0048.
GGAGACCUAUCUAUAGAACCUACUUCCUCA: the “pre-steady-state target cleavage rate” value was found to be 0.00536 ± 0.0024.
In the case of GGAGACCUAUGAAUAGAACCUACUACCUCA, the “pre-steady-state target cleavage rate” value came out at 0.00534 ± 0.0016.
In the case of GGAGAGCAUUCUAUACAACCUACUACCUCA, the “pre-steady-state target cleavage rate” value was 0.156 ± 0.013.
To GGAGACGAUACUAUACAACCUAUACCUCA belongs 0.0145 ± 0.0044.
The figure for GGAGACCAUUCUAAACAACCUACUACCUCA is 0.0936 ± 0.012; for GGAGAGGUUACUAAACAACCUACUACCUCA it is 0.142 ± 0.013; for GGAGAGGUUACAAUACAACCUACUACCUCA it is 0.181 ± 0.014.
Consider GGAGACCUAUGAUAACAAGCUACUACCUCA, for which the “pre-steady-state target cleavage rate” value turned out to be 0.0133 ± 0.0028.
To GGAGACCAUACAAUAGAACCUACUACCUCA belongs 0.179 ± 0.02; to GGAGAGGAUACUAUACAACCUACAUCCUCA, 0.00373 ± 0.0031; to GGAGACCAUACUAAACAACCUUCUACCUCA, 0.00805 ± 0.0035.
To GGAGAGGAUACUAUACAACCUACUACGAGA belongs 0.00764 ± 0.0034.
Consider GGAGACCAUACUUUAGAACCUACUACCUCA, for which the “pre-steady-state target cleavage rate” value was 0.134 ± 0.013.
Turning to GGAGACCUAUGAAUACAAGCUACUACCACA, the “pre-steady-state target cleavage rate” value is 0.0366 ± 0.0055.
For GGAGAGGAUACUAUACAACCAUACUACCUCA, the “pre-steady-state target cleavage rate” value turned out to be 0.00709 ± 0.0019.
Regarding GGAGACCUAUCUAUACAACCUACUACCACA, the “pre-steady-state target cleavage rate” value is 0.136 ± 0.019.
The figure for GGAGACCUAUCUAUACAACCUACUGCCUCA is 0.0855 ± 0.013; for GGAGACCUAUGUAUACAACCUACUACCGCA it is 0.085 ± 0.015.
On to GGAGACCUAAACUAUACAACCUACUACCUCA, for which the “pre-steady-state target cleavage rate” value is 0.148 ± 0.018.
The figure for GGAGACCUAACAAUACAACCUAGUACCUCA is 0.00888 ± 0.0052; for GGAGACCUAUGUAUACAACCUACCACCUCA it is 0.0347 ± 0.0083; for GGAGACCUAUCUAUACAACCUACUACGUCA it is 0.0507 ± 0.008.
To GGAGACCAUUCUAUACAACCUUCUACCUCA belongs 0.0122 ± 0.0038; to GGAGACGAUACAUAACAACCUACUACCUCA, 0.114 ± 0.013; to GGAGUGGAUACUAUACAACCUAGAACCUCA, 0.0036 ± 0.0022.
As to GGAGACCUUACUAUACAACCUACUACCGCA, the “pre-steady-state target cleavage rate” value is 0.19 ± 0.022.
For the sequence GGAGUGGAUACUAAACAACCUACUACGUCA, the “pre-steady-state target cleavage rate” value came out at 0.0421 ± 0.0062.
As for GGAGACCUAAUAUACAACCUACUACCUCA, the “pre-steady-state target cleavage rate” value came out at 0.0727 ± 0.014.
To GGAGACCUAUGAUAUGUACCUAGUUCCUCA belongs less than 0.0001.
The figure for GGAGACCUUACUUUACUACCUACUACCUCA is 0.0948 ± 0.01.
To GGAGACGAUACUAUACAACCUACUACCGUCA belongs 0.125 ± 0.023; to GGAGACCUAACAAUACAACCUACUAGCUCA, 0.0462 ± 0.017.

The values above are taken from the supplement of paper PMC10338343.
